From PubChem BioAssay (NCATS) come the findings set out here.

SMILES strings stand for the structures. Records with an inconclusive call do not appear. Active and inactive are the calls of the source. Unless noted, calls come from the whole dose curve.

Assay [1] can be described thus: Primary qHTS for inhibitors of SARS-S pseudo-typed particle cell entry (AID 1479145; note: nearly all actives have a fitted effect of over 45% in size; note: potency is the fitted concentration of half-maximal effect). (qHTS replaces the single test concentration by a dilution series.)
Assay [2] can be described thus: Primary qHTS for Huh7 cytotoxicity: counterscreen for inhibitors of MERS-S pseudotyped particle cell entry (AID 1479147).
The nature of assay [3]: Primary qHTS for inhibitors of MERS-S pseudo-typed particle cell entry (AID 1479149). Note: nearly all actives have a fitted effect of over 60% in size. Note: potency is the fitted concentration of half-maximal effect.
Assay [4] is described as follows: Primary qHTS for Vero E6 cytotoxicity: counterscreen for inhibitors of SARS-S pseudo-typed particle cell entry (AID 1479150). Note: potency is the fitted concentration of half-maximal effect.
A short description of assay [5]: Primary qHTS for inhibitors of La Crosse Virus (LACV) - induced cell death in SH-SY5Y cells (AID 1508616; active = well fitted inhibition curve with a large enough effect;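 note: top concentration of the series differs between compounds; higher means more rescue of cells from virus-induced death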). An outline of the steps: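 SH-SY5Y, 6000 cells/well; cpd via pin tool in DMSO; LACV 0.01 MOI; 6 d 37C 5% CO2; ATPLite, 5 min RT; luminescence normalized to ±virus DMSO controls.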
Assay [6] is described as follows: Confirmatory qHTS for VERO E6 Cytotoxicity Assay: Counterscreen for SARS-CoV-2 CPE Assay (AID 1508605). Note: series mostly up to about 20 µM; nearly all actives have a fitted effect of over 60% in size.
Assay [7] can be described thus: Confirmatory qHTS for activators (rescue) of SARS-CoV-2 Cytopathic Effect (CPE) (AID 1508606). Note: potency is the fitted concentration of half-maximal effect; nearly all actives have a fitted effect of over 70% in size.

For the compound `CN(Cc1ccc(C(C)(C)C)cc1)Cc1cccc2ccccc12`, the Potency result in assay [1], in assay [2], in assay [3] and in assay [4] was “inactive” each time.
With `CC(=O)OC[C@H]1O[C@@](COC(C)=O)(O[C@H]2O[C@H](COC(C)=O)[C@@H](OC(C)=O)[C@H](OC(C)=O)[C@H]2OC(C)=O)[C@@H](OC(C)=O)[C@@H]1OC(C)=O`, the Potency entry in assay [1], in assay [2], in assay [3] and in assay [4] was “inactive” throughout.
`Oc1cc(O)c2c(c1)O[C@H](c1ccc(O)c(O)c1)[C@H](O)C2`: the Potency entry in assay [1], in assay [2], in assay [3] and in assay [4] was “inactive” in each case.
As for `CCC(C(=O)OCCN1CCOC(c2ccccc2)C1C)c1ccccc1` (configuration not stated), the Potency result in assay [1], in assay [2], in assay [3] and in assay [4] was “inactive” throughout.
Take `CN(C)CCn1nnnc1SCC1=C(C(=O)O)N2C(=O)[C@@H](NC(=O)Cc3csc(N)n3)[C@H]2SC1`: the Potency entry in assay [1], in assay [2], in assay [3] and in assay [4] was “inactive” in each case.
With `CCOC(=O)NNc1nncc2ccccc12`, the Potency result in assay [1], in assay [2], in assay [3] and in assay [4] was “inactive” each time.
With `CNC(=O)c1cnn(-c2nc(N)c3ncn([C@@H]4O[C@H](CO)[C@@H](O)[C@H]4O)c3n2)c1`, the Potency entry in assay [1], in assay [2], in assay [3] and in assay [4] was “inactive” each time.
With `O=C(O)COC(=O)Cc1ccccc1Nc1c(Cl)cccc1Cl`, the Potency result in assay [1], in assay [2], in assay [3] and in assay [4] was “inactive” in each case.
As for `O=S1(=O)OC(c2ccc(O)cc2)(c2ccc(O)cc2)c2ccccc21`, the Potency result in assay [1], in assay [2], in assay [3] and in assay [4] was “inactive” throughout.
Regarding `NCCNC(=O)c1ccc(Cl)cn1`, the Potency entry in assay [1], in assay [2], in assay [3] and in assay [4] was “inactive” each time.
Consider `CCCCC(=O)O[C@]1(C(=O)CO)CC[C@H]2[C@@H]3CCC4=CC(=O)CC[C@]4(C)[C@H]3[C@@H](O)C[C@@]21C`, for which the Potency result in assay [1], in assay [2], in assay [3] and in assay [4] was “inactive” in each case.
As for `COCCc1ccc(OCC(O)CNC(C)C)cc1` (configuration not stated), the Potency entry in assay [1], in assay [2], in assay [3] and in assay [4] was “inactive” throughout.
On to `Cc1ncc(CSSCc2cnc(C)c(O)c2CO)c(CO)c1O`, for which the Potency result in assay [1], in assay [2], in assay [3] and in assay [4] was “inactive” in each case.
On to `CCCNC(C)(C)COC(=O)c1ccccc1`, for which the Potency entry in assay [1], in assay [2], in assay [3] and in assay [4] was “inactive” throughout.
As for `COCc1c(C(C)C)nc(C(C)C)c(/C=C/[C@@H](O)C[C@@H](O)CC(=O)O)c1-c1ccc(F)cc1`, the Potency entry in assay [1], in assay [2] and in assay [3] was “inactive” in each case. Besides, in assay [4], the Potency was 0.708 µM (active).
For the compound `C[C@H]1NCc2cc(-c3ccc4c(=O)c(C(=O)O)cn(C5CC5)c4c3OC(F)F)ccc21`, the Potency result in assay [1], in assay [2], in assay [3] and in assay [4] was “inactive” throughout.
Regarding `C[N+](C)(C)CCOC(=O)CCC(=O)OCC[N+](C)(C)C`, the Potency result in assay [1], in assay [2], in assay [3] and in assay [4] was “inactive” in each case.
`OC1C(O)C(O)C(O)C(O)C1O` (configuration not stated): the Potency entry in assay [1], in assay [2], in assay [3] and in assay [4] was “inactive” throughout.
For `CC(=C(CCOC(=O)C(C)C)SSC(CCOC(=O)C(C)C)=C(C)N(C=O)Cc1cnc(C)nc1N)N(C=O)Cc1cnc(C)nc1N`, the Potency result in assay [1], in assay [2], in assay [3] and in assay [4] was “inactive” in each case.
Regarding `O=C(Nc1ccc([N+](=O)[O-])cc1)Nc1ccc([N+](=O)[O-])cc1`, the Potency result in assay [1], in assay [2], in assay [3] and in assay [4] was “inactive” in each case.
Take `Cc1cccc(C)c1NC(=O)C(C)N` (configuration not stated): the Potency entry in assay [1], in assay [2], in assay [3] and in assay [4] was “inactive” throughout.
In the case of `CCC1Nc2cc(Cl)c(S(N)(=O)=O)cc2S(=O)(=O)N1` (configuration not stated), the Potency entry in assay [1], in assay [2], in assay [3] and in assay [4] was “inactive” each time.
`C[N+](C)(C)CCCCCCCCCC[N+](C)(C)C`: the Potency result in assay [1], in assay [2], in assay [3] and in assay [4] was “inactive” throughout.
Regarding `O=c1[nH]cnc2c1ncn2[C@@H]1O[C@H](CO)[C@@H](O)[C@H]1O`, the Potency entry in assay [1], in assay [2], in assay [3] and in assay [4] was “inactive” each time.
As to `CN1CCOC(c2ccccc2)c2ccccc2C1` (configuration not stated), the Potency entry in assay [1], in assay [2], in assay [3] and in assay [4] was “inactive” throughout.
Turning to `C#C[C@]1(O)CC[C@H]2[C@@H]3CCc4cc(OC)ccc4[C@H]3CC[C@@]21C`, the Potency entry in assay [1], in assay [2], in assay [3] and in assay [4] was “inactive” each time.
On to `NS(=O)(=O)c1cc2c(cc1Cl)NC(CSCc1ccccc1)=NS2(=O)=O`, for which the Potency entry in assay [1], in assay [2], in assay [3] and in assay [4] was “inactive” throughout.
With `Cc1cccc(N(C)C(=S)Oc2ccc3c(c2)CCC3)c1`, the Potency result in assay [1], in assay [2], in assay [3] and in assay [4] was “inactive” throughout.
Regarding `CC(=O)Oc1ccc(C(=C2CCCCC2)c2ccc(OC(C)=O)cc2)cc1`, the Potency result in assay [1], in assay [2], in assay [3] and in assay [4] was “inactive” in each case.
In the case of `C[N+]1(CC2COC(c3ccccc3)(C3CCCCC3)O2)CCCCC1` (configuration not stated), the Potency entry in assay [1], in assay [2] and in assay [4] was “inactive” in each case.
Consider `CCC(=O)O[C@H]1CC[C@H]2[C@@H]3CCC4=CC(=O)CC[C@]4(C)[C@H]3CC[C@]12C`, for which the Potency result in assay [1], in assay [2], in assay [3] and in assay [4] was “inactive” each time. For the same compound, the compound was classed as inactive in assay [5].
As for `CCOC(=O)C1=C[C@]2(CC)CCCN3CCc4c(n1c1ccccc41)[C@@H]32`, the Potency entry in assay [1], in assay [2] and in assay [4] was “inactive” throughout.
With `CCOC(=O)[C@H](CCc1ccccc1)N[C@H]1CCc2ccccc2N(CC(=O)O)C1=O`, the Potency entry in assay [1], in assay [2], in assay [3], in assay [4] and in assay [6] was “inactive” throughout.
For `CN(C)CC/C=C1\c2ccccc2Sc2ccc(Cl)cc21`, the results for the Potency in assay [1], in assay [3] and in assay [7] were 10 µM (active), 25.1 µM (active) and 8.91 µM (active), respectively. For the same compound, the Potency entry in assay [2], in assay [4] and in assay [6] was “inactive” throughout.
Regarding `C/C=C/c1ccc(O)c(OC)c1`, the Potency result in assay [1], in assay [2], in assay [3] and in assay [4] was “inactive” throughout.
